The list is not random: actives were taken first. Their share in the collection is about 5.4%.
MARV entry inh: qHTS for inhibitors of binding or entry into cells for Marburg Virus | Marburg virus pseudotyped entry inhibition, cell reporter | 300,000 tested, 1.8% active | Potency, µM (titrated, usually from 37.8 µM), inactives show at the highest dose activity change, negative = inhibition, usual class: inhibitors; calls by dose curve; tested in HEK293 cells
VACV mCherry inh: qHTS for Stage-Specific Inhibitors of Vaccinia Orthopoxvirus: mCherry Reporter Primary qHTS. Vaccinia virus mCherry reporter infection, fluorescence. Potency, µM (highest dose often 36.5 µM), inactives show at the highest dose activity change, negative = inhibition, actives largely listed as inhibitors. 310,000 tested, 0.63% active. AID 720579, 2013; calls by dose curve; tested in A549 cells; also: nearly all actives have a fitted effect of over 35% in size
Lassa entry inh: qHTS for Inhibitors of binding or entry into cells for Lassa Virus | Lassa virus pseudotype entry inhibition, cell reporter | Potency, µM (titrated, usually from 37.9 µM), for inactives: top-dose activity change, negative = inhibition, actives largely listed as inhibitors | 300,000 tested, 1.2% active | AID 540256, 2011; calls by dose curve; tested in HEK293 cells; also: nearly all actives have a fitted effect of over 50% in size
FMDV inh: High Throughput Screening for Foot and Mouth Disease Virus Antivirals; FMDV antiviral cell-based qHTS; Potency, µM (series often up to 57.9 µM), inactives show at the highest dose activity change, negative = inhibition, actives largely listed as inhibitors; 410,000 tested, 1.2% active; AID 1159524, 2015; calls by dose curve; tested in HEK293T cells; also: read-out not given here; nearly all actives have a fitted effect of over 45% in size
VACV Venus inh: qHTS for Stage-Specific Inhibitors of Vaccinia Orthopoxvirus: Venus Reporter Primary qHTS. 330,000 tested, 0.46% active. AID 720580, 2013. Potency, µM (highest dose often 36.5 µM), inactives show at the highest dose activity change, negative = inhibition, usual class: inhibitors. Vaccinia virus Venus reporter expression, fluorescence; calls by dose curve; tested in A549 cells; also: nearly all actives have a fitted effect of over 30% in size
Sm TGR block: qHTS Assay for the Inhibitors of Schistosoma Mansoni Peroxiredoxins. Schistosoma mansoni thioredoxin glutathione reductase (TGR), Q962Y6. purified TGR, DTNB reduction, TNB absorbance 405 nm. Potency, µM (doses to about 114 µM), for inactives: at the highest dose activity change, negative = inhibition, actives largely listed as inhibitors. 360,000 tested, 3% active. AID 485364, 2010; active = well fitted inhibition curve with a large enough effect; inconclusive = small, poorly fitted or top-dose-only effect; inactive = no such curve, though single readings can be large or run the other way; also: nearly all actives have a fitted effect of over 60% in size
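Kinetic colorimetric format: TGR-catalysed, NADPH-driven DTNB reduction monitored via TNB absorbance. Enzyme dispensed at 20 nM; compound exposure 15 min at room temperature before reaction start.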
Starred values were filed as active, the others as inactive; i = inactive; ? = inconclusive; · = no result shown; [ ] = remark or other dose. % is scaled to controls: 0 for no effect and ±100 for the full control effect; potency is read from the fitted curve at half-maximal effect.

SMILES | MARV entry inh | VACV mCherry inh | Lassa entry inh | FMDV inh | VACV Venus inh | Sm TGR block
CCN(CC)Cc1ccc(Nc2nccc(-c3cnn4ncccc34)n2)cc1 | · | · | 0.04µM* | · | · | ·
Cc1ccc(CNC(=O)Nc2ccc(OC(F)(F)F)cc2)n1C | · | · | · | -4% | · | ?
CC1=C[C@@H](c2ccccc2)n2nc(N3C(=O)[C@H]4CC=CC[C@@H]4C3=O)nc2N1 | -4% | · | · | · | · | ·
CN(C(=O)c1ccccc1)c1ccccc1C(=O)NCCc1ccccc1 | 0%[46.1 µM] | i | 22%[46.1 µM] | 1% | 1% | -23%
COc1ccc(-c2c3c(=O)n(C)c(=O)n(C)c3cn2-c2ccc(O)cc2)cc1 | -1%[46.1 µM] | 7% | ? | -22% | -7% | 45µM*
COc1ccc(NCc2cc3cc4c(cc3n(CC(=O)Nc3ccccc3)c2=O)OCO4)cc1 | · | -14% | 5%[46.1 µM] | 4% | -7% | 5%
Cc1ccc([C@H]2C[C@H](c3cccs3)n3nc(N)nc3N2)cc1 | 5% | · | · | · | · | ·
Clc1ccc(-c2nnn3c2nc(N2CCCCC2)c2ccccc23)cc1 | -2%[46.1 µM] | 6% | 3%[46.1 µM] | 2% | 3% | -2%
Cc1c(Cl)ccc2sc(N3CCN(C(=O)c4ccco4)CC3)nc12 | · | -14% | 5%[46.1 µM] | 3% | -3% | 6%
O=C(O)CCn1cc(C=C2C(=O)NC(=S)NC2=O)c(-c2cc3ccccc3oc2=O)n1 | -12%[46.1 µM] | -10% | -4%[46.1 µM] | -7% | 23% | 10µM*
O=C(N/N=C/c1cc(Br)c(O)c(Br)c1O)c1cccnc1 | · | · | · | -3% | · | ?
Cc1ncc2c(c1CNC(=O)/C=C/c1cccs1)CCN(C(=O)c1c(C)noc1C)C2 | · | -14% | · | -5% | 8% | ·
O=c1c2ccccc2nc(/C=C/c2cccc3ccccc23)n1-c1ccccc1Cl | · | -25% | -13%[46.1 µM] | 22µM* | ? | 6%
Cc1nn(Cc2ccc(Cl)cc2)c(C)c1NC(=O)CCCn1nc(C)c([N+](=O)[O-])c1C | 13µM* | -14% | ? | -27% | -25% | 4%
CCOc1cc(C(=O)NCc2ccc3c(c2)OCO3)cc(OCC)c1OCC | -4%[46.1 µM] | 10% | 5%[46.1 µM] | -5% | -17% | 35µM*
Cc1cc(C)cc(N2Cc3ccccc3C2)c1 | -5% | 13% | · | -3% | -7% | ?
COc1cccc(CNC(=O)c2cc3cc(C)ccc3n2C)c1 | ? | 6% | ? | -8% | 8% | 8%
COc1cc(C[C@@H]2C(=O)OC[C@H]2Cc2ccc(OC)c(OC)c2)ccc1O | · | ? | · | 20µM* | ? | -7%
CCN(CC)CCCNC(=O)c1oc2ccc(S(=O)(=O)N3CC(C)CC(C)C3)cc2c1C (stereo not drawn) | 10µM* | ? | ? | 15% | -27% | 3%
O=C(Cn1ncc(Cl)c(Cl)c1=O)NC1CCCCC1 | · | · | · | 35µM* | · | 25µM*
O=C1c2c([N+](=O)[O-])cc([N+](=O)[O-])cc2S(=O)N1Cc1ccccc1 (stereo not drawn) | 28%[46.1 µM] | i | 8%[46.1 µM] | -14% | -9% | 40µM*
CCS(=O)(=O)N1CCCc2cc(C(=O)Nc3cc([N+](=O)[O-])ccc3C)ccc21 | -9%[46.1 µM] | i | -10%[46.1 µM] | 28µM* | -13% | -12%
CN(C)c1cc[n+](CC(=O)Nc2c(Cl)cc(Cl)cc2Cl)cc1 | 4%[46.1 µM] | i | 10% | -9% | -18% | 40µM*
Cc1ccc(S(=O)(=O)N2CCN(c3nc(-c4cccs4)nc(C)c3C)CC2)cc1 | · | -14% | · | · | 3% | ·
O=C1CC(c2ccc(O)c(O)c2)Oc2cc(O)cc(O)c21 (stereo not drawn) | · | -10% | · | 8% | -15% | 40µM*
O=C(Cn1c(=O)n(-c2ccc(F)cc2)c(=O)c2sc3ccccc3c21)NC1CCCCC1 | 12%[46.1 µM] | 0% | 4%[46.1 µM] | -1% | 3% | 8%

Compound activity from PubChem.
